Reference: the supplement of paper PMC6555819

Columns and labels:
Experiment in all cases: PBM binding z-score (relative to random genomic background probes); higher = stronger binding; sequences stand for … in GC…GCGATTGACAGCGTAGAATGAAGG
[1] = system: FXR:RXRa (NR concentration 270 nM, RXRa partner concentration 90 nM)
Summary of the method: (§1)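 For binding z-scores, the reference was random background probes on custom Agilent 4×180K protein-binding microarrays. These arrays were incubated 1 h with ligand-free nuclear receptor dimers in PBS pH 7.4, 2% milk, 0.02% Triton X-100, 1 mM DTT, 0.2 mg/mL BSA and 0.4 mg/ml salmon testes DNA. Fluorescence was scanned after antibody detection of each partner (one per run) and regression-normalized.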

[2] = system: LXRa:RXRa (NR concentration 270 nM, RXRa partner concentration 90 nM)
Summary of the method: as §1

[3] = system: LXRa homodimer (NR concentration 270 nM)
Summary of the method: as §1

[4] = system: LXRb:RXRa (NR concentration 270 nM, RXRa partner concentration 90 nM)
Summary of the method: as §1

[5] = system: LXRb homodimer (NR concentration 270 nM)
Summary of the method: as §1

[6] = system: PPARa:RXRa (NR concentration 270 nM, RXRa partner concentration 90 nM)
Summary of the method: as §1

[7] = system: PPARg:RXRa (NR concentration 180 nM, RXRa partner concentration 90 nM)
Summary of the method: as §1

[8] = system: PPARg:RXRa 270nM:90nM, anti-RXR (NR concentration 270 nM, RXRa partner concentration 90 nM)
Summary of the method: as §1

[9] = system: PPARg:RXRa 30nM:10nM, anti-RXR (NR concentration 30 nM, RXRa partner concentration 10 nM)
Summary of the method: as §1

[10] = system: PPARg:RXRa 90nM:30nM, anti-RXR (NR concentration 90 nM, RXRa partner concentration 30 nM)
Summary of the method: as §1

[11] = system: PPARg:RXRa DBDmut IVT, anti-RXR (DBD mutation: RXRa K156A/R161A, NR concentration 270 nM, RXRa partner concentration 90 nM)
Summary of the method: as §1

[12] = system: PPARg:RXRa IVT, anti-PPARg (NR concentration 270 nM, RXRa partner concentration 90 nM)
Summary of the method: as §1

[13] = system: PPARg DBDmut:RXRa IVT, anti-PPARg (DBD mutation: PPARg1 K132A/R137A, NR concentration 270 nM, RXRa partner concentration 90 nM)
Summary of the method: as §1

[14] = system: PPARg DBDmut IVT, anti-PPARg (DBD mutation: PPARg1 K132A/R137A, NR concentration 270 nM)
Summary of the method: as §1

[15] = system: PPARg homodimer (NR concentration 180 nM)
Summary of the method: as §1

[16] = system: PXR:RXRa (NR concentration 270 nM, RXRa partner concentration 90 nM)
Summary of the method: as §1

[17] = system: PXR homodimer (NR concentration 270 nM)
Summary of the method: as §1

[18] = system: RARa:RXR (NR concentration 270 nM, RXRa partner concentration 90 nM)
Summary of the method: as §1

[19] = system: RARa homodimer (NR concentration 270 nM)
Summary of the method: as §1

[20] = system: RARb:RXRa (NR concentration 270 nM, RXRa partner concentration 90 nM)
Summary of the method: as §1

Row | Sequence | PBM binding z-score [1] | PBM binding z-score [2] | PBM binding z-score [3] | PBM binding z-score [4] | PBM binding z-score [5] | PBM binding z-score [6] | PBM binding z-score [7] | PBM binding z-score [8] | PBM binding z-score [9] | PBM binding z-score [10] | PBM binding z-score [11] | PBM binding z-score [12] | PBM binding z-score [13] | PBM binding z-score [14] | PBM binding z-score [15] | PBM binding z-score [16] | PBM binding z-score [17] | PBM binding z-score [18] | PBM binding z-score [19] | PBM binding z-score [20]
1 | CCAGACAGGTGAACGGTAACTCAGTCTGGTACGC | -0.375 | -0.082 | -0.28 | -0.0922 | -0.29 | 0.511 | 0.882 | 0.577 | -0.465 | 0.132 | 1.49 | 1.08 | -0.573 | -0.154 | 0.0136 | -0.325 | -0.355 | -0.289 | -0.204 | 0.99
2 | AGAACGAGGGCACGCTGAGTTGATAGGAGAGTAG | 0.875 | 0.502 | -0.34 | 0.213 | -0.689 | 2.07 | 2.14 | 1.82 | 0.367 | 1.14 | 3.83 | 3.7 | 0.653 | 0.276 | 0.451 | 1.1 | 0.0753 | 0.906 | -0.652 | 2.37
3 | ACTAGTTGGCCAGCTGAGGTCACACACAATTCGG | 2.99 | 2.85 | 1.49 | 3.25 | -0.00517 | 3.54 | 1.55 | 1.67 | 0.296 | 1.05 | 0.715 | 1.85 | 0.578 | 0.0549 | 2.34 | 4.59 | 1.49 | 4.57 | 0.503 | 3.19
4 | CCGAGCAGGTTATGGGGCATTCAGGCAACGGTGA | 0.101 | 0.177 | -0.511 | 0.325 | -0.148 | 1.45 | 0.617 | 1.24 | -0.414 | 0.762 | 0.393 | 1.05 | -0.884 | -0.839 | 0.261 | -0.112 | -0.362 | 0.225 | -0.391 | 1.04
5 | CGTCCAAGGTCAGCAGGTCAGGGAAAGCGACGTG | 5.75 | 3.75 | 0.358 | 3.11 | -0.252 | 4.79 | 4.23 | 4.7 | 1.38 | 3.21 | 3.07 | 3.53 | -0.625 | -0.856 | 4.09 | 3.83 | 0.492 | 5.33 | 1.3 | 5.27
6 | TGTCGGAGGACACGAAAGGTCAGAGCTCGACATC | 3.25 | 3.96 | 2.69 | 3.16 | 0.015 | 3.69 | 1.62 | 2.54 | 0.799 | 1.53 | -0.0424 | 1.74 | 0.729 | -0.228 | 2.53 | 4.04 | 0.82 | 4.12 | 1.52 | 4.31
7 | AGAACGAGGTTAAGATCAGGGAAACAGAATACAT | 2.1 | 2.05 | 0.0843 | 2.09 | 0.134 | 3.4 | 1.98 | 1.92 | 0.64 | 1.61 | 1.95 | 2.16 | 1.47 | 0.398 | 0.757 | 1.27 | 0.776 | 1.89 | 0.576 | 1.91
8 | CGTCCAAGGTCAGAGAGGTCCGTGAATGCCGAGT | 4.9 | 3.08 | -0.0652 | 1.98 | -0.373 | 3.88 | 1.83 | 2.4 | -0.0552 | 1.08 | 2.12 | 2.18 | -0.282 | -0.705 | 1.61 | 3.03 | 1.11 | 2.98 | 0.291 | 4.67
9 | TAGCCTAGGTCAGATCGGGTCAGTATACGCTATA | 2.96 | 2.75 | 0.202 | 2.43 | -0.00739 | 2.8 | 1.19 | 1.5 | 0.171 | 1.08 | 0.599 | 2.06 | -0.409 | 0.264 | 0.633 | 4.16 | -0.399 | 2.21 | -0.275 | 3.55
10 | ATCTCTAGGTAACCACGTTCAGTGAATGCCGAAC | -0.0584 | -0.141 | 0.335 | -0.0295 | 0.814 | 0.308 | 0.571 | 0.503 | 0.0771 | 0.0954 | 2.95 | 2.6 | 1.15 | 0.998 | 0.238 | -0.177 | 0.023 | -0.2 | 0.526 | 0.324
11 | CCGAGTAGGTTATGGGGCACTCAGGCAACGGTGA | 0.104 | 0.294 | -0.464 | 0.136 | -0.707 | 2.08 | 3.55 | 4.33 | 2.45 | 4.11 | 3.14 | 3.7 | -0.555 | -0.9 | 0.446 | -0.0743 | -0.0972 | 0.214 | -0.134 | 1.15
12 | ATCTCTAGGTAAAGGTTCAGTGAATCCCGAGGAT | 0.405 | 0.578 | 0.436 | 0.491 | 0.67 | 2.93 | 4.99 | 5.83 | 3.95 | 5.85 | 2.8 | 3.07 | 1.06 | 0.461 | 0.615 | 0.795 | 0.0698 | 0.886 | 0.514 | 1.32
13 | TAGCCTAGTTCATGGGCCAGTATACCACGCGAAC | 0.00503 | 0.504 | -0.133 | 0.304 | -0.689 | 0.867 | 0.6 | 0.24 | -0.416 | 0.104 | 0.459 | 0.731 | -0.299 | -0.226 | -0.229 | 0.408 | 0.205 | 0.216 | -0.319 | 1.37
14 | AGTATGAGGTTATACGTAGATCAGGGAAGAAAGT | 1.82 | 2.03 | 0.26 | 1.56 | 0.204 | 2.46 | 1.32 | 1.2 | 0.646 | 1.07 | 1.1 | 0.98 | 0.752 | 0.274 | 0.842 | 1.25 | 0.582 | 1.66 | 0.209 | 1.58
